# Screening results as filed in PubChem BioAssay.
# A549 tox-1 = Nrf2 qHTS screen for inhibitors: counterscreen for cytotoxicity; 0.16% of 390,000 active; Potency, µM (series often up to 46 µM), without a hit: at the top dose activity change, negative = cytotoxicity, most hits filed as inhibitors; A549 ARE-Fluc cells, CellTiter-Fluor viability, 18-24 h; AID 504648, 2011; further: on the % scale 0 is the no-effect control and ±100 the full control effect
#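 A549 ARE_Fluc cells in 5% FBS OPTI-MEM were exposed to compounds in concentration-response for 18-24 h at 37 deg C. Viability was read by CellTiter-Fluor fluorescence (Ex 405/Em 525) after 30 min, before the luciferase read.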
# ATXN2 expr inh = Primary qHTS for Inhibitors of ATXN expression. HEK-293 ATXN2-luciferase reporter, luminescence, 24 h. AID 1745845, 2022. Potency, µM (doses to about 57 µM), without a hit: top-dose activity change, negative = inhibition, usual class: inhibitors. 0.72% of 360,000 active; further: on the % scale 0 is the no-effect control and ±100 the full control effect; nearly all actives have a fitted effect of over 55% in size
#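 ATXN2-luciferase reporter cells (luciferase flanked by upstream and downstream ATXN2 gene portions) were treated 24 h at 37 °C with compounds at up to 57 uM. SteadyGlo luminescence gave expression; GF-AFC fluorescence gave viability.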
# Nrf2 block = Nrf2 qHTS screen for inhibitors; Potency, µM (titrated, usually from 46 µM), for the others: top-dose activity change, negative = inhibition, actives largely listed as inhibitors; 2.1% of 360,000 active; A549 ARE-Fluc reporter, luciferase luminescence, 18-24 h; further: on the % scale 0 is the no-effect control and ±100 the full control effect; nearly all actives have a fitted effect of over 60% in size
#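 A549 ARE_Fluc cells, 5000/well, 5% FBS OPTI-MEM; compounds in dose-response, 18-24 h at 37 °C/5% CO2; CellTiter-Fluor viability read (Ex 405/Em 525), then BugLite luciferase luminescence = Nrf2 activity.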
# ATXN viability = Viability Counterscreen for Primary qHTS for Inhibitors of ATXN expression | S2 cells (HEK-293 line with an ATXN2-luciferase reporter) viability, CellTiter-Fluor protease fluorescence, 24 h | Potency, µM (series often up to 56.7 µM), actives largely listed as cytotoxic | 0.49% of 400,000 active; further: nearly all actives have a fitted effect of over 40% in size
# TGFb inhibitor = qHTS for Inhibitors of TGF-b; HepG2 CAGA-GFP TGF-b/SMAD3 reporter, GFP fluorescence, 18 h; TGF-beta stimulated, 500 pg/mL final; Potency, µM (titrated, usually from 46.1 µM), without a hit: at the top dose activity, negative = inhibition, hits mostly inhibitors; 1.2% of 410,000 active; AID 588855, 2011; further: on the % scale 0 is the no-effect control and ±100 the full control effect; nearly all actives have a fitted effect of over 65% in size
#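 Per well, imaged GFP fluorescence of HEPG2 CAGA-GFP cells gives the signal; cells get compound, then TGF-beta (500 pg/mL final), 18 h at 37 degrees C; %Activity versus -TGF-beta and +DMSO controls.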
# HepG2 tox = qHTS for Inhibitors of TGF-b: Cytotox Counterscreen | Potency, µM (highest dose often 46.1 µM), for inactives: at the top dose activity change, negative = cytotoxicity, most hits filed as cytotoxic | HepG2 CAGA-GFP viability, ATP luminescence, 18 h | 0.76% of 410,000 active
#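 CellTiter-Glo luminescence gave cytotoxicity after 18 hours at 37 degrees C. The cells were HepG2 CAGA-GFP in 1% FBS DMEM, stimulated with 500 pg/mL TGF-beta after compound addition. %Activity was normalised to no-cell wells (complete cell-killing) and DMSO (no toxicity), and curves were fitted and classified.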
# FLuc enzyme inh = Nrf2 qHTS screen for inhibitors: Purified Fluc Biochemical Counterscreen for Hit Validation. shares compounds with Nrf2 block. purified firefly luciferase, luminescence inhibition. Potency, µM (doses to about 57.5 µM), for the others: top-dose activity change, negative = inhibition, most hits filed as inhibitors. 4% of 1,400 active; further: on the % scale 0 is the no-effect control and ±100 the full control effect; nearly all actives have a fitted effect of over 65% in size
# Target sequence (P08659 whole entry, looked up): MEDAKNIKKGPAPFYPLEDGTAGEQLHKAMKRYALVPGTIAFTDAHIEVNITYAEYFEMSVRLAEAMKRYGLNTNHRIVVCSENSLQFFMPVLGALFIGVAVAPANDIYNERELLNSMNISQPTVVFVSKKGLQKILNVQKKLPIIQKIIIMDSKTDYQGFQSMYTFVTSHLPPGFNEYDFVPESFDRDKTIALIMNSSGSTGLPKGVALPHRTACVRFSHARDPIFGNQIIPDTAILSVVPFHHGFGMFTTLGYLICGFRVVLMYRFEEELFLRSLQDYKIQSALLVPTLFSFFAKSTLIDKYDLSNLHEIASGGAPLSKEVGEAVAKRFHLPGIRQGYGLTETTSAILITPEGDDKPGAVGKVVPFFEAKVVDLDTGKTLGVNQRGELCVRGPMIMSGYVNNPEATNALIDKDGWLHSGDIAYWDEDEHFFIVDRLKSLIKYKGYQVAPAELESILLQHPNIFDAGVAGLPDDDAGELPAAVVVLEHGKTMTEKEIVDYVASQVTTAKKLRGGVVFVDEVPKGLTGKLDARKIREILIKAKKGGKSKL
# A549 tox-2 = Nrf2 qHTS screen for inhibitors: A549 ARE-Fluc Cytotoxicity Counterscreen for Hit Validation. Potency, µM (top dose mostly 46.1 µM), without a hit: at the highest dose activity change, negative = cytotoxicity, actives largely listed as inhibitors. A549 ARE-Fluc cells, cytotoxicity counterscreen. shares compounds with Nrf2 block. 2% of 1,400 active;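 further: cells exposed to compounds for 18 to 24 hours; on the % scale 0 is the no-effect control and ±100 the full control effect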
# Nrf2 ARE inh = Nrf2 qHTS screen for inhibitors: Nrf2 A549 ARE-Fluc Confirmation Assay for Hit Validation; Potency, µM (top dose mostly 46.1 µM), without a hit: at the top dose activity change, negative = inhibition, actives largely listed as inhibitors; A549 ARE-firefly luciferase reporter, luminescence; AID 720524, 2013; shares compounds with Nrf2 block; 74% of 1,400 active; further: on the % scale 0 is the no-effect control and ±100 the full control effect; nearly all actives have a fitted effect of over 65% in size
# * = called active by the depositor; i = inactive; ? = inconclusive; nt = not tested or not shown; ! = not confirmed by another sample. Compounds with a hit are over-represented: about 3.8% of the library has one in this group of screens. The call rests on the fitted dose curve; in most records, active means well fitted curve in the direction sought with a large enough effect; inconclusive means small, poorly fitted or top-dose-only effect, or another doubt; inactive means no such curve, though single readings can be large; an effect the other way counts as inactive or inconclusive. Potency means the concentration at half of the fitted maximal effect.
SMILES,A549 tox-1,ATXN2 expr inh,Nrf2 block,ATXN viability,TGFb inhibitor,HepG2 tox,FLuc enzyme inh,A549 tox-2,Nrf2 ARE inh
Cc1nn(-c2ccccc2)c(Cl)c1C(=O)OC(C)C(=O)NC(=O)NC1CCCCC1 (centres undefined),-12.3%,-1.1%,?,i,-24.7%,-18.5%,nt,nt,nt
Cc1cccc(C(=O)Nc2ccc3oc(-c4ccncc4)nc3c2)c1,-2.4%,nt,9.2µM*,nt,-11.2%,-12.4%,-17.7%,-4.6%,1.46µM*
CCOC(=O)C1CCCN(S(=O)(=O)c2ccc(S(=O)(=O)N3CCCC3)cc2)C1 (centres undefined),-15.3%,-4.5%,8.2µM*,i,7.5%,2.4%,3.0%,-3.0%,?
Cc1ccc(S(=O)(=O)O/N=C2\CCCc3ccccc32)cc1,-0.2%,-4.1%,12.1%,i,6.5%,4.6%,nt,nt,nt
CCOc1ccc(-c2nc(Cn3c(=O)cc(-c4ccccc4)c4c(C)nn(C)c43)c(C)o2)cc1,8.6%,nt,5.8µM*,nt,-0.2%,4.8%,-0.1%,-2.8%,13.9%
COc1ccc(CN2CCN(C(=O)C3CCN(C(=O)Nc4ccccc4)CC3)CC2)cc1OC,-2.1%,nt,-4.1%,i,-2.7%,-4.4%,nt,nt,nt
C(=Cc1c[nH]c2ccccc12)c1nccc2ccccc12,?,?,?,i,28.2%,1.7%,nt,nt,nt
Cc1ccc(C2(C)NC(=O)N(CC(=O)N3CCN(C(=O)c4cccs4)CC3)C2=O)cc1 (centres undefined),-0.4%,2.9%,-0.1%,i,-2.2%,2.4%,nt,nt,nt
CCN(C(=O)CSc1nc2n[nH]c(C)c2c(=N)n1-c1cccc(OC)c1)c1cccc(C)c1,-14.3%,?,nt,nt,?,-67.0%,nt,nt,nt
CC1CCC(C(C)C)C(OC(=O)Cn2c(-c3ccccc3)[n+](C)c3ccccc32)C1 (centres undefined),?,?,3.66µM*,?,5.62µM*!,-53.0%,-0.4%,?,2.06µM*
C[C@@H]1CN([C@H](C)CO)C(=O)c2cc(Br)cnc2O[C@H]1CN(C)C(=O)Nc1ccccc1F,nt,-3.4%,nt,i,0.4%,-9.9%,nt,nt,nt
COc1ccc(CCNC(=O)COc2ccc(N(C)S(=O)(=O)c3ccc(Cl)cc3)cc2)cc1,-4.3%,?,3.66µM*,i,-18.4%,1.1%,-0.7%,-6.6%,18.4µM*
Cc1cc[n+](C(C)C(=O)c2ccc(-c3ccccc3)cc2)cc1 (centres undefined),-23.6%,?,8.2µM*,i,?,-26.4%,3.1%,-16.1%,9.2µM*
CN(c1ccccc1)S(=O)(=O)c1ccc(Cl)c(C(=O)Nc2ccncc2)c1,1.2%,nt,8.2µM*,i,-0.6%,3.5%,1.3%,0.7%,?
C(=C\c1c[nH]c2ccccc12)/c1cc[n+](C2CCCCC2)cc1,nt,nt,nt,nt,-14.6%,-30.2%,nt,nt,nt
Cc1cccc(C(=O)Nc2ccnc(-c3ccncc3)n2)c1,?,nt,2.59µM*,i,-4.9%,-16.3%,-2.6%,0.7%,-24.3%
O=C(Nc1ccc(S(=O)(=O)Nc2ccc(F)cc2)cc1)c1ccc(CN2CCOCC2)cc1,-17.9%,-23.6%,3.66µM*,i,-25.6%,-3.9%,-3.6%,-7.6%,nt
Cc1cc2c(n1-c1ccc(C(=O)NCC(C)c3ccccc3)cc1)CCCC2 (centres undefined),7.7%,0.0%,14.1%,i,?,-61.7%,nt,nt,nt
O=C1C(NS(=O)(=O)c2ccccc2)=C(N2CCN(c3ccc(F)cc3)CC2)C(=O)c2ccccc21,-0.4%,-10.1%,-21.0%,i,?,-12.2%,nt,nt,nt
CCOC(=O)[C@]12CCCC=C1N(Cc1ccco1)C(=O)[C@H](CC(=O)NCCc1ccccc1OC)C2,nt,1.3%,nt,?,nt,nt,nt,nt,nt
O=C(NCCCN1CCCC1=O)c1ccc(S(=O)(=O)Nc2cccc(C(F)(F)F)c2)cc1,1.8%,-35.0%,?,?,0.0%,0.5%,nt,nt,nt
CCOC(=O)c1c(NC(=O)c2ccncc2)sc(C)c1C,17.2%,nt,6.7%,i,0.7%,8.4%,nt,nt,nt
COCCCNc1nc2c(S(=O)(=O)c3ccc(C)c(C)c3)nnn2c2ccc(Cl)cc12,-10.7%,6.7%,-6.7%,i,?,-12.9%,nt,nt,nt
O=C(c1ccccc1)n1nc(-c2ccco2)nc1NCc1cccs1,-6.4%,3.9%,5.0%,?,0.0%,-41.9%,nt,nt,nt
CS(=O)(=O)Nc1cccc(NC(=O)C2Cc3c(-c4ccccc4)ccnc3O2)c1 (centres undefined),nt,0.0%,nt,i,-11.6%,-60.2%,nt,nt,nt
SMILES,A549 tox-1,ATXN2 expr inh,Nrf2 block,ATXN viability,TGFb inhibitor,HepG2 tox,FLuc enzyme inh,A549 tox-2,Nrf2 ARE inh
Nc1ccc(/C=C/c2nccc3ccccc23)cc1,nt,nt,nt,nt,-12.9%,-46.9%,2.69µM*,-7.3%,?
CCOc1ccc(Oc2ccccc2NC(=O)CSCC(=O)Nc2cc(C)on2)cc1,-18.6%,-23.2%,9.2µM*,i,0.0%,-23.0%,-1.5%,-7.1%,7.31µM*
COCCN(C(=O)CCC(=O)Nc1cccnc1)C(C(=O)NC1CCCCC1)c1ccccc1 (centres undefined),8.4%,122.6%,9.6%,i,-16.8%,-1.5%,nt,nt,nt
Cc1ccc(-c2noc(C3CCN(S(=O)(=O)c4ccc5c(c4)OCCO5)CC3)n2)o1,-11.2%,-38.2%,6.51µM*,i,-16.7%,-20.8%,-16.2%,-13.2%,11.6µM*
O=C(Nc1nc(-c2ccccc2)cs1)c1ccc(N2CCOCC2)c([N+](=O)[O-])c1,?,12.6µM*,4.61µM*,?,-15.8%,-23.7%,?,?,7.31µM*
O=c1cnnc(N/N=C/c2ccccn2)[nH]1,-19.9%,1.78µM*,?,?,-29.8%,-24.2%,0.5%,-16.0%,11.6µM*
Cc1cc(C(=O)CN2C(=O)c3ccccc3S2(=O)=O)c(C)n1CC1CCCO1 (centres undefined),3.0%,0.501µM*,0.92µM*,?,-8.4%,-1.7%,1.35µM*,-1.4%,1.16µM*
CC(=O)c1ccc(N2CCN(S(=O)(=O)c3ccc4c(c3)CC(C)N4C(C)=O)CC2)cc1 (centres undefined),-12.9%,-33.2%,5.8µM*,i,-25.6%,-15.7%,2.69µM*,-4.1%,6.1%
Cc1nc2ccccc2n1-c1nc(-c2ccco2)cc(C(F)(F)F)n1,?,?,4.61µM*,i,?,-53.2%,-11.9%,?,5.8µM*
CCOC(=O)N1CCC(NC(=O)c2ccc3c(c2)N(Cc2ccc(F)cc2)C(=O)c2ccccc2S3(=O)=O)CC1,11.1%,nt,-14.5%,nt,nt,-22.3%,nt,nt,nt
